Reference: PubChem BioAssay (EPA / NIEHS)
The source made the active and inactive calls. The calls were made as follows: active = hit-call score of the fitted dose curve at least 0.9, where 1 is the maximum; inactive = score below 0.9.

The compounds below were run against Signal transducer and activator of transcription 3 (Homo sapiens) (UniProt P40763) (assay: ATG_STAT3_CIS: Attagene CIS-FACTORIAL HepG2 Assay for human Signal Transducer and Activator of Transcription 3 (STAT3) (AID 2282963)). Conditions: HepG2, Attagene cis-factorial STAT3 reporter transcription; actives raise or lower the signal.
Signal transducer and activator of transcription 3 (Homo sapiens), sequence (P40763 whole entry, looked up): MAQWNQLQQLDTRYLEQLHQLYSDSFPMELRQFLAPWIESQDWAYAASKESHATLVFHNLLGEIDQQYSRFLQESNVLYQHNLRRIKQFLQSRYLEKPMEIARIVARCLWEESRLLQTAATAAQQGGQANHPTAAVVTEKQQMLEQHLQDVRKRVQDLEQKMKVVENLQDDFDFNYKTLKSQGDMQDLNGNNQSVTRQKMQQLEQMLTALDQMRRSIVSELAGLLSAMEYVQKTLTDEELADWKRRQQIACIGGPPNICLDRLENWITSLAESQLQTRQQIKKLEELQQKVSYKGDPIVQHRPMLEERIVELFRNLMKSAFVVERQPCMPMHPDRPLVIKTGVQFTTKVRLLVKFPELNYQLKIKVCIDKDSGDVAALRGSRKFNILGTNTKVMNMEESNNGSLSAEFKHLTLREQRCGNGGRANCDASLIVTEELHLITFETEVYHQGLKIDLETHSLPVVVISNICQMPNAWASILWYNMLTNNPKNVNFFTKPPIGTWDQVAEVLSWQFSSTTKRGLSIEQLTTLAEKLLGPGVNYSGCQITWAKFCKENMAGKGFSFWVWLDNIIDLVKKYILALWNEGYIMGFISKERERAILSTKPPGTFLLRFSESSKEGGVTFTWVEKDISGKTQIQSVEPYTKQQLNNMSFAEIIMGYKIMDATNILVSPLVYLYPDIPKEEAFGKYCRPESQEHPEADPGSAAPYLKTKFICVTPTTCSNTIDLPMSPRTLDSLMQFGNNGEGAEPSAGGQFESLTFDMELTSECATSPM
Protocol: ATG_CIS is a cell-based, multiplexed-readout assay that uses HepG2, a human liver cell line, with measurements taken at 24 hours after chemical dosing in a 24-well plate.ATG_STAT3_CIS is one of 52 assay component(s) measured or calculated from the ATG_CIS assay. It is designed to make measurements of mRNA induction, a form of inducible reporter, as detected with fluorescence intensity signals by Reverse transcription polymerase chain reaction (RT-PCR) and Capillary electrophoresis technology.Data from the assay component ATG_STAT3_CIS was analyzed into 1 assay endpoint. This assay endpoint, ATG_STAT3_CIS, was analyzed with bidirectional fitting relative to DMSO as the negative control and baseline of activity. Using a type of inducible reporter, measures of mRNA for gain or loss-of-signal activity can be used to understand the reporter gene at the transcription factor-level as they relate to the gene STAT3. Furthermore, this assay endpoint can be referred to as a primary readout, because this assay has produced multiple assay endpoints where this one serves a reporter gene function. To generalize the intended target to other relatable targets, this assay endpoint is annotated to the dna binding intended target family, where the subfamily is stat protein.
Human liver HepG2 cells are transiently transfected with multiple reporter transcription units (MRTUs) in 6-well plates using FuGene 6 reagent (Roche; 3 ml FuGene/1 mg DNA). The MRTU constructs are regulated by a cis-regulating element (promoter). […] A major difference between the CIS and TRANS system is that in CIS activities of endogenous TFs are measured, whereas the TRANS assay evaluates changes in activities of exogenous, chimeric NR-Gal4 proteins. […] At the end of 24 hour incubation, total RNA was isolated using TriZol reagent (Invitrogen). The isolated RNA is then reverse-transcribed using oligo(dT) primer and Mo-MLV reverse transcriptase (Invitrogen) with DNAse I (Ambion) treatment for 30 min. The one-tenth of the produced cDNA was amplified by PCR using Taq DNA polymerase (Invitrogen) and two reporter sequence-specific primers. The PCR products were fluorescently labeled by primer extension with 6-arboxyfluorescein (6-FAM) 5'-labeled reporter sequence-specific primer (2 min at 95 C, 20 s at 68 C and 10 min at 72 C) and these products were digested with 5U of HpaI (New England Biolabs) for 2h at 37 C. The fragments were purified using Qiaquick PCR columns (Qiagen), analyzed on an ABI 3130xL genetic analyzer (Applied Biosystems) with peak positions identified by using a set of X-rhodamine (ROX)-labeled MapMarker1000 molecular weight standards (BioVentures). The raw capillary electrophoresis data was processed using Attagraph software (Attagene).
For Cc1[nH]c(=O)n(C(C)(C)C)c(=O)c1Cl, the outcome was “inactive”. In the case of N#Cc1c(Cl)c(Cl)c(Cl)c(C#N)c1Cl, the outcome is reported as “inactive”. CCC(C)(C)C(=O)OC1=C(c2ccc(Cl)cc2Cl)C(=O)OC12CCCCC2 was tested, and the outcome was “inactive”. In the case of CC[C@H](C)[C@H]1O[C@]2(C=C[C@@H]1C)C[C@@H]1C[C@@H](C/C=C(\C)[C@@H](O[C@H]3C[C@H](OC)[C@@H](O[C@H]4C[C@H](OC)[C@@H](O)[C@H](C)O4)[C@H](C)O3)[C@@H](C)/C=C/C=C3\CO[C@@H]4[C@H](O)C(C)=C[C@@H](C(=O)O1)[C@]34O)O2 (tested in a mixture with another compound), the outcome is reported as “inactive”. In the case of CCc1ccc(C(=O)NN(C(=O)c2cc(C)cc(C)c2)C(C)(C)C)cc1, the outcome is reported as “inactive”. CCCN(CCC)c1c([N+](=O)[O-])cc(C(F)(F)F)cc1[N+](=O)[O-] was tested, and the outcome was “inactive”. With O=C1c2ccccc2C(=O)N1SC(Cl)(Cl)Cl the outcome was “inactive”. CCCN(CCOc1c(Cl)cc(Cl)cc1Cl)C(=O)n1ccnc1 was tested, and the outcome was “inactive”. COC(=O)c1ccccc1S(=O)(=O)NC(=O)N(C)c1nc(C)nc(OC)n1 was tested, and the outcome was “inactive”. With CC(C)N(C(=O)COc1nnc(C(F)(F)F)s1)c1ccc(F)cc1 the outcome was “inactive”. With CCOCN(C(=O)CCl)c1c(C)cccc1CC the outcome was “inactive”. COP(=S)(OC)Oc1ccc(SC)c(C)c1 was tested, and the outcome was “inactive”. In the case of O=C(O)COc1ccc(Cl)cc1Cl, the outcome is reported as “inactive”. For O=C(Nc1ccccc1)Nc1cnns1, the outcome was “inactive”. In the case of CC(C)OC(=O)Nc1cccc(Cl)c1, the outcome is reported as “inactive”. With CCOc1nc(NC)nc(NC(=O)NS(=O)(=O)c2ccccc2C(=O)OC)n1 the outcome was “inactive”. For C#CCN1C(=O)COc2cc(F)c(N3C(=O)C4=C(CCCC4)C3=O)cc21, the outcome was “inactive”. With O=[N+]([O-])c1c(Cl)c(Cl)c(Cl)c(Cl)c1Cl the outcome was “inactive”. CC1(C)C(C=C(Cl)Cl)C1C(=O)OC(C#N)c1ccc(F)c(Oc2ccccc2)c1 (stereo not given) was tested, and the outcome was “inactive”. CCN(CC)C(=O)SCc1ccc(Cl)cc1 was tested, and the outcome was “inactive”. With O=C(O)CCCOc1ccc(Cl)cc1Cl the outcome was “inactive”. For OCCOc1ccccc1, the outcome was “inactive”. With COc1cc(OC)nc(NC(=O)NS(=O)(=O)c2cc(NC=O)ccc2C(=O)N(C)C)n1 the outcome was “inactive”. In the case of O=[N+]([O-])/N=C1\NCCN1Cc1ccc(Cl)nc1, the outcome is reported as “inactive”. For CC(C)(C)C(O)C(Oc1ccc(Cl)cc1)n1cncn1 (stereo not given), the outcome was “inactive”. With O=C(O)C(F)(F)C(F)(F)C(F)(F)C(F)(F)C(F)(F)C(F)(F)C(F)(F)F the outcome was “inactive”. For COc1nn(CSP(=S)(OC)OC)c(=O)s1, the outcome was “inactive”. For O=S(=O)(O)C(F)(F)C(F)(F)C(F)(F)C(F)(F)C(F)(F)C(F)(F)C(F)(F)C(F)(F)F, the outcome was “inactive”. CCC(C)Nc1c([N+](=O)[O-])cc(C(C)(C)C)cc1[N+](=O)[O-] (stereo not given) was tested, and the outcome was “inactive”. In the case of ClC1C(Cl)C(Cl)C(Cl)C(Cl)C1Cl (stereo not given), the outcome is reported as “inactive”. With CC1(c2ccc(Oc3ccccc3)cc2)OC(=O)N(Nc2ccccc2)C1=O (stereo not given) the outcome was “inactive”. For O=C(NC(=O)c1c(F)cccc1F)Nc1ccc(OC(F)(F)C(F)OC(F)(F)F)c(Cl)c1 (stereo not given), the outcome was “inactive”. With N#CN the outcome was “inactive”. With COP(=S)(OC)Oc1ccc([N+](=O)[O-])cc1 the outcome was “inactive”. Cc1cc(C)nc(NC(=O)NS(=O)(=O)c2ccccc2C(=O)OC2COC2)n1 was tested, and the outcome was “inactive”. For CN1CSC(=S)N(C)C1, the outcome was “inactive”. With COC(=O)c1ccccc1S(=O)(=O)NC(=O)Nc1nc(C)nc(OC)n1 the outcome was “inactive”. For CNC(=O)/C=C(\C)OP(=O)(OC)OC, the outcome was “inactive”. With CNC(=O)CSP(=S)(OC)OC the outcome was “inactive”. [2H]C1([2H])[n+]2ccccc2-c2cccc[n+]2C1([2H])[2H] was tested, and the outcome was “inactive”.
